{"source": "PubChem BioAssay AID778", "about": "(Sanford-Burnham Center for Chemical Genomics, 2007)", "note": "The whole screen tested about 96,000 compounds, of which about 20,000 (21%) were called active. The list is a sample of the results. Unmarked numbers belong to inactive results.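 The calls were made as follows: active = CYP2C19 inhibition above a set limit at 5 µM in the primary screen (cut at about 50% in these data); inactive = the rest.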", "data": [{"molecular_target": "Cytochrome P450 2C19 (Homo sapiens) (UniProt P33261)", "sequence (P33261 whole entry, looked up)": "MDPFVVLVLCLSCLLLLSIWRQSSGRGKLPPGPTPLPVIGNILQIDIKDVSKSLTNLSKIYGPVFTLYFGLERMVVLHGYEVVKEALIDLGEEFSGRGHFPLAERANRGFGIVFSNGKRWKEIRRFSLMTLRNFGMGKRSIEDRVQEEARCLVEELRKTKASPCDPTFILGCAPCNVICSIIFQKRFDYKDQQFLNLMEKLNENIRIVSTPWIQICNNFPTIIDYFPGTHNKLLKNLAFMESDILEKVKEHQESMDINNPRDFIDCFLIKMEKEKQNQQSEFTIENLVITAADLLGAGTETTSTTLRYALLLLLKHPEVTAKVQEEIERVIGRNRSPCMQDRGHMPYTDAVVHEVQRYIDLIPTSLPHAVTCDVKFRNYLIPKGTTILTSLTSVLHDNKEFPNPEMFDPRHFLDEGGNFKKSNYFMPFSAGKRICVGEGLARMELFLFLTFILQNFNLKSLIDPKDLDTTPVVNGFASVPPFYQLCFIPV", "assay": "blockers of cytochrome P450 2C19 activity – biochemical, luminescence, ADME assay, primary screen (AID 778);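 also: plate controls were negative control wells for no effect and 2.5 mM tranylcypromine positive control for full effect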", "conditions": "CYP2C19 Supersomes, luciferin-H EGE luminescence, 30 min; at 5 µM; active compounds read high", "values": [{"smiles": "Cc1ccc(SCC(=O)NC(=O)NCc2ccco2)c(C)c1", "inhibition": "27%"}, {"smiles": "Cc1ccc(C(C)C)c(OCc2nnc(SCC(=O)Nc3nccs3)n2C)c1", "inhibition": "17%"}, {"smiles": "COC(=O)Nc1ncc(CN2CCCCC2)s1", "inhibition": "-1.3%"}, {"smiles": "COc1ccc(-n2c(C)nc3c(cnn3-c3ccccc3)c2=O)cc1", "inhibition": "14.9%"}, {"smiles": "Cc1noc(C)c1S(=O)(=O)N1CCCC(C(=O)Nc2nccs2)C1", "note": "(stereo not drawn)", "inhibition": "78.8% (active)"}, {"smiles": "Cc1csc(NC(=O)C2CCCN2C(=O)OCC(C)C)n1", "note": "(stereo not drawn)", "inhibition": "29.2%"}, {"smiles": "COc1ccc2oc(C)c(NC(C)=O)c2c1", "inhibition": "13.5%"}, {"smiles": "CC(=O)Nc1cc2ccc(OC(C)=O)cc2oc1=O", "inhibition": "8%"}, {"smiles": "O=C(Nc1ccccc1)c1ccc2c(c1)OCO2", "inhibition": "81.4% (active)"}, {"smiles": "O=C(NCCc1ccc2c(c1)OCCO2)c1cc2ccccc2o1", "inhibition": "41.2%"}, {"smiles": "Cc1nc2ccccc2c2oc(C(=O)NCCCN3CCC(C)CC3)cc12", "inhibition": "-6.7%"}, {"smiles": "CCOc1ccc(Nc2nc(Cc3nnc(SCC(=O)c4ccc(C)cc4)o3)cs2)cc1", "inhibition": "46.9%"}, {"smiles": "CCSC1(SCC)N=C(N)C2(C#N)C(c3ccccc3)NC(C)=CC12C#N", "note": "(stereo not drawn)", "inhibition": "16.1%"}, {"smiles": "CC(=O)Nc1ccc(N2C(=O)CCC2=O)cc1C", "inhibition": "9.8%"}, {"smiles": "COc1cc(C2C(C(=O)Nc3ccccc3OC)=C(C)Nc3ncnn32)ccc1O", "note": "(stereo not drawn)", "inhibition": "-5%"}, {"smiles": "COc1cccc(N=c2oc3c(C)ncc(CO)c3cc2C(N)=O)c1", "inhibition": "21.1%"}, {"smiles": "Cc1ccc(-c2noc(CSc3nnnn3-c3ccccc3)n2)cc1", "inhibition": "73.4% (active)"}, {"smiles": "CC(C)c1ccc(NC(=O)CCN2C(=O)c3ccc([N+](=O)[O-])cc3C2=O)cc1", "inhibition": "8.5%"}, {"smiles": "COCCCn1c(SCc2cccc(OC)c2)nc2cc(OC)c(OC)cc2c1=N", "inhibition": "53.4% (active)"}, {"smiles": "C=CCNc1nc(N)c(C(=C(C#N)C#N)c2ccccc2)s1", "inhibition": "21.5%"}, {"smiles": "Cc1ccc2nc(NC3=NCN(CCc4ccccc4)CN3)nc(C)c2c1", "inhibition": "-14.5%"}, {"smiles": "CCOC(=O)C1=C(CN2CCc3ccccc32)NC(=O)NC1c1ccc(Cl)cc1", "note": "(stereo not drawn)", "inhibition": "26.5%"}, {"smiles": "C=C(C)CSc1nc(N)c2c3c(sc2n1)CCC3", "inhibition": "60.4% (active)"}, {"smiles": "CSc1ccccc1-c1nnc(-c2ccc(Cl)cc2)o1", "inhibition": "-15.2%"}, {"smiles": "Cc1cc(=O)oc2ccc(OCC(=O)O)cc12", "inhibition": "3.3%"}, {"smiles": "CCOC(=O)Cn1c(N)c(C(=O)OC)sc1=S", "inhibition": "26.8%"}, {"smiles": "CCC(C)NC(=O)N[C@@H](CCSC)C(=O)O", "note": "(stereo partly drawn)", "inhibition": "-1.9%"}, {"smiles": "N#Cc1ccc(-c2ccc(F)cc2)nc1Sc1ccccc1", "inhibition": "3.5%"}, {"smiles": "O=C1c2cccc3cccc(c23)N1CN1CCN(c2ccccn2)CC1", "inhibition": "1.9%"}, {"smiles": "CCOC(=O)C1CCCN(C(=O)c2sc3nc(C)nc(N4CCOCC4)c3c2C)C1", "note": "(stereo not drawn)", "inhibition": "-5%"}, {"smiles": "CCCc1nc(N2CCN(C)CC2)c2sc(=S)n(-c3ccccc3)c2n1", "inhibition": "4.4%"}, {"smiles": "CN=C1SC(CC(=O)Nc2ccc(C(=O)O)cc2)C(=O)N1C", "note": "(stereo not drawn)", "inhibition": "-4.9%"}, {"smiles": "CCC1(CC)Cc2ccccc2-c2nc3ccccc3c(=O)n21", "inhibition": "13.4%"}, {"smiles": "c1cnc(NC2C3CC4CC(C3)CC2C4)nc1", "note": "(stereo not drawn)", "inhibition": "26%"}, {"smiles": "O=C(CCl)NNc1cccc(Cl)n1", "inhibition": "6.7%"}, {"smiles": "COc1ccccc1NC(=O)CSc1nnc(Cc2cccn2C)n1-c1ccc(F)cc1", "inhibition": "66.3% (active)"}, {"smiles": "O=C(OCC(O)C(O)COC(=O)c1ccccc1)c1ccccc1", "note": "(stereo not drawn)", "inhibition": "83.5% (active)"}, {"smiles": "O=C(Nc1ccc(Cl)c(Cl)c1)N1CC=C(c2ccccc2)CC1", "inhibition": "28.4%"}, {"smiles": "CCOC(=O)N1CCC(N(CCOC)C(=O)Nc2ccc(C)c(C)c2)CC1", "inhibition": "8.4%"}, {"smiles": "Cc1ccc2nc(-c3ccc(SCC(=O)Nc4cc(C)on4)nc3)[nH]c2c1", "inhibition": "-9.6%"}, {"smiles": "CC1(C)Cc2cccc(OCC(N)=O)c2O1", "inhibition": "-16.5%"}, {"smiles": "O=C(NCc1ccco1)c1ccc(Cn2c(=O)c3sccc3n(Cc3ccc(F)cc3)c2=O)cc1", "inhibition": "79.8% (active)"}, {"smiles": "O=C(NCCc1ccccn1)c1ccc(COc2ccccc2)o1", "inhibition": "5.8%"}, {"smiles": "CCOC(=O)CN1CC23C=CC(O2)C(C(=O)Nc2ccc(F)cc2)C3C1=O", "note": "(stereo not drawn)", "inhibition": "40.7%"}, {"smiles": "CCOc1ccc2nc(SC(CC)C(=O)Nc3cc(C)on3)sc2c1", "note": "(stereo not drawn)", "inhibition": "0.6%"}, {"smiles": "CCCCc1nnc(NC(=O)CSc2nc(C)cc(=O)[nH]2)s1", "inhibition": "4.3%"}, {"smiles": "CCC(=O)NC(Nc1nc2ccc(C)cc2s1)(C(=O)OC)C(F)(F)F", "note": "(stereo not drawn)", "inhibition": "85.5% (active)"}, {"smiles": "Cc1nnc(OCC(=O)NCCC2=CCCCC2)c2ccccc12", "inhibition": "55.2% (active)"}, {"smiles": "Cc1ccc2c(CSc3nncs3)cc(=O)oc2c1", "inhibition": "86.8% (active)"}, {"smiles": "CCOc1ccc(CCNC(=O)C(CC)n2nc(C)n3c(cc4sccc43)c2=O)cc1OCC", "note": "(stereo not drawn)", "inhibition": "57.8% (active)"}, {"smiles": "Cc1cc(C)c2c(-n3cccc3)c(C(=O)NNS(=O)(=O)c3ccc(F)cc3)sc2n1", "inhibition": "31%"}, {"smiles": "CCN(CC)S(=O)(=O)c1ccc2[nH]cc(C(=O)NCCc3ccccc3)c(=O)c2c1", "inhibition": "4.6%"}, {"smiles": "CCOC(=O)c1cc2sccc2n1Cc1ccc(C#N)cc1", "inhibition": "96.9% (active)"}, {"smiles": "COC(=O)c1c(CCl)noc1C(=O)NC(C)C", "inhibition": "10.5%"}, {"smiles": "COc1ccc(CCNC(=O)C2CCN(c3nn4c(=O)cc(C)nc4s3)CC2)cc1OC", "inhibition": "-7%"}, {"smiles": "CC(=O)Nc1cccc2c1[n+]([O-])c(C)c(C)[n+]2[O-]", "inhibition": "5%"}, {"smiles": "CN1CCN(C(=O)C2C3C=CC(C3)C2C(=O)O)CC1", "note": "(stereo not drawn)", "inhibition": "33.8%"}, {"smiles": "CCCC(=O)Nc1nc2ccc(NC(=O)c3cccnc3)cc2s1", "inhibition": "16.4%"}, {"smiles": "COc1ccc(C)cc1S(=O)(=O)NCCc1ccccc1", "inhibition": "54.1% (active)"}, {"smiles": "C=CCn1c(SCc2nnc(-c3ccccc3)o2)nnc1C(O)c1ccccc1", "note": "(stereo not drawn)", "inhibition": "55% (active)"}, {"smiles": "O=C(NCCOc1ccccc1)c1ccccc1", "inhibition": "60.7% (active)"}, {"smiles": "CCOC(=O)C1=C(C)Nc2sc(C(=O)c3ccc(Br)cc3)c(N)c2C1c1ccc(C(=O)OC)cc1", "note": "(stereo not drawn)", "inhibition": "88.2% (active)"}, {"smiles": "CCOC(=O)N1CCN(S(=O)(=O)c2cc3c(cc2C)NC(=O)CO3)CC1", "inhibition": "12.1%"}, {"smiles": "Cc1cc(C(=O)NCCCc2ccccc2)no1", "inhibition": "10.8%"}, {"smiles": "O=C(NC1(C(F)(F)F)N=C2SCCN2C1=O)c1ccco1", "note": "(stereo not drawn)", "inhibition": "-15.5%"}, {"smiles": "Cc1cc(=O)cc(C)[nH]1", "inhibition": "4.5%"}, {"smiles": "COC(=O)NC1(C(F)(F)F)NC(=O)N(C2CCCCC2)C1=O", "note": "(stereo not drawn)", "inhibition": "7.3%"}, {"smiles": "Oc1ccccc1CNc1ncc(Br)cc1Br", "inhibition": "39.4%"}, {"smiles": "O=C(NCc1ccco1)c1cc(-c2cccnc2)nc2ccc(Cl)cc12", "inhibition": "0.7%"}, {"smiles": "COc1ccccc1CNC(=O)c1ccc(SC)cc1OC", "inhibition": "78.9% (active)"}, {"smiles": "COc1ccc(OCC(=O)NNC(=O)c2ccc(-c3ccccc3)cc2)cc1", "inhibition": "-6%"}, {"smiles": "CCC(=O)Nc1ccccc1N1CCN(S(C)(=O)=O)CC1", "inhibition": "10.6%"}, {"smiles": "COc1ccc(CC(=O)Nc2nc3n(n2)C(c2ccccc2)CC(=O)N3)cc1OC", "note": "(stereo not drawn)", "inhibition": "-4.1%"}, {"smiles": "CSCCC(NC(=O)c1ccco1)C(=O)OCC(=O)Nc1ncc(Cl)c(C)c1Cl", "note": "(stereo not drawn)", "inhibition": "12.9%"}, {"smiles": "CCN(CC)P(=O)(C(NC(=O)OC)C(F)(F)C(F)(F)C(F)(F)C(F)F)N(CC)CC", "note": "(stereo not drawn)", "inhibition": "10%"}, {"smiles": "Cc1cc2nnc(SCC(=O)N3CCN(c4ccccc4)CC3)n2c(N)n1", "inhibition": "-9.1%"}, {"smiles": "COc1ccccc1/C=C/C1=NC(=C\\N(C)C)/C(=O)O1", "inhibition": "19.5%"}, {"smiles": "O=C(CSc1nnc(-c2ccccn2)n1-c1ccccc1)Nc1ccc2c(c1)OCO2", "inhibition": "5%"}, {"smiles": "CCCNS(=O)(=O)c1ccc2c(c1)CCCN2C(C)=O", "inhibition": "0.6%"}, {"smiles": "CC(C)OCCCNc1ncnc2c1[nH]c1ccc(F)cc12", "inhibition": "31.8%"}, {"smiles": "O=C(CCc1ccccc1)Nc1ccc(NC(=O)C2CC2)nc1", "inhibition": "18.9%"}, {"smiles": "Cc1ccc(-c2cc(C(=O)N/N=C/C=C/c3ccco3)c3ccccc3n2)cc1C", "inhibition": "-4.3%"}, {"smiles": "COC(=O)CSc1nnc(-c2cccnc2)o1", "inhibition": "7.2%"}, {"smiles": "COC(=O)CNC(=O)c1ccc2c(c1)S(=O)(=O)c1ccccc1C2=O", "inhibition": "-4.3%"}, {"smiles": "COc1ncnc2c1N=C1CC(C)(C)CC(N)=C1S2", "inhibition": "4.5%"}, {"smiles": "CCCCCCOc1ccc(OC(=O)c2cccnc2)cc1", "inhibition": "20.8%"}, {"smiles": "Cc1cc(C(=O)OCC(=O)Nc2ccc(F)c(F)c2)c(C)o1", "inhibition": "95% (active)"}, {"smiles": "CC1(C)CC(=O)C=C(NCCN2CCNCC2)C1", "inhibition": "-7.9%"}, {"smiles": "CC(=O)c1cc2c(cc1NC(=O)CN1CCCCCC1)OCO2", "inhibition": "15.4%"}, {"smiles": "Cc1ccccc1NC(=O)NCc1ccco1", "inhibition": "-11.9%"}, {"smiles": "CC1Cc2ccccc2N1C(=O)Cn1cnc2ccccc2c1=O", "note": "(stereo not drawn)", "inhibition": "9.8%"}, {"smiles": "CCOc1ccc(Nc2nc(Cc3nnc(SCC(=O)NC4CCCC4)n3C)cs2)cc1", "inhibition": "53.4% (active)"}, {"smiles": "CCOC(=O)c1cc(NC(=O)c2ccc(Cl)cc2)c(=O)oc1-c1ccccc1", "inhibition": "6.8%"}, {"smiles": "COC(=O)Nc1ccc(S(=O)(=O)N2CCN(CCN3C(=O)C4C5C=CC(C5)C4C3=O)CC2)cc1", "note": "(stereo not drawn)", "inhibition": "5.6%"}, {"smiles": "CCOc1cccc(NC(=O)C2CCCN(S(=O)(=O)c3ccc(OC)cc3)C2)c1", "note": "(stereo not drawn)", "inhibition": "48.2%"}, {"smiles": "COC(=O)C(C)Oc1ccc2c(-c3cccc([N+](=O)[O-])c3)cc(=O)oc2c1", "note": "(stereo not drawn)", "inhibition": "28.8%"}, {"smiles": "Cc1ccc(-n2ncc3c(=O)n(-c4ccc(C)c(C)c4)c(-c4ccco4)nc32)cc1", "inhibition": "30.9%"}, {"smiles": "COc1ccccc1CCNC(=O)c1cnccn1", "inhibition": "22.6%"}]}]}
